Assay [1] can be described thus: qHTS to identify inhibitors of the type 1 interferon - major histocompatibility complex class I in skeletal muscle: primary screen against the NCATS Pharmaceutical Collection (AID 1347407).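 Further: luminescence of HiBiT knocked into endogenous HLA-B as interferon-induced MHC class I level; on the % scale 0 is the no-effect control and ±100 the full control effect.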 The gist of the method: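 HLA-B HiBiT myoblasts, dexamethasone-free growth medium + 4 ng/ml IFN-b; compounds pinned 1 h after seeding, […] from 46 uM; 24 h, 37 C, 5% CO2; lytic HiBiT detection, 10 min RT, luminescence.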
For orientation: Quantitative high-throughput screening tests each substance at several concentrations.

The target in assay [2] is Protein phosphatase 1D (Homo sapiens) (UniProt O15297). Put plainly: RapidFire Mass Spectrometry qHTS Assay for Modulators of WT P53-Induced Phosphatase 1 (WIP1) (AID 1347424).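 Further: series mostly up to about 63 µM; plate controls were DMSO wells for no effect and GSK830371 inhibitor control at 10 µM for full effect.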 The gist of the method: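 RapidFire MS readout of dephosphorylated VEPPL-S-QETFS product, with 1 uM isotope-labelled peptide standard. Reaction: 10 nM WIP1, 2 uM phosphopeptide substrate, 5 min, room temperature, after 1 h compound preincubation; stopped with 0.5% formic acid.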
Chain of Protein phosphatase 1D (Homo sapiens) (O15297 whole entry, looked up): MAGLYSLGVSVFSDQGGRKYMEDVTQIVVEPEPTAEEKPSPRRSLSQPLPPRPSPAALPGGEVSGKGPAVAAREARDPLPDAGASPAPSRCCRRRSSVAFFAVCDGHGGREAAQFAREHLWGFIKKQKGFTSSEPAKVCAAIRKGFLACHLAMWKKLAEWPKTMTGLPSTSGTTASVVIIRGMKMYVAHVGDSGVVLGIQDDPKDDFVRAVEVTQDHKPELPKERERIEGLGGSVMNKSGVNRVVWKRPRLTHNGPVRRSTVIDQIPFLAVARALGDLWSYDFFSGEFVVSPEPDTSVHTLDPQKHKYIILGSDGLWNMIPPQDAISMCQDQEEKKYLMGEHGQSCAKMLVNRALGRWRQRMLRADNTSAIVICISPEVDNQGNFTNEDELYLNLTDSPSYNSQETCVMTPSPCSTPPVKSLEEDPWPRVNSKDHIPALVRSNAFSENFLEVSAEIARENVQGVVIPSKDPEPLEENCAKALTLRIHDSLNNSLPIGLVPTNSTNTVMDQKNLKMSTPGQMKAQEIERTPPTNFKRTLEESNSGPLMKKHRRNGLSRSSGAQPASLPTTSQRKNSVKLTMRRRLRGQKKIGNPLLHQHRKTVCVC

For assay [3] the target is unchanged. Put plainly: Rhodamine-PBP qHTS Assay for Modulators of WT P53-Induced Phosphatase 1 (WIP1) (AID 1347425). Further: % of control where 0% means no effect. The gist of the method: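 The read-out is the change in Rhodamine-PBP fluorescence (f1 - f0, ex 525/em 598 nm) as Pi is released, read each minute for 11 min. Final reaction: 5 nM WIP1, 10 uM phosphopeptide VEPPL-pS-QETFS, 10 uM Rh-PBP, 50 mM Tris-HCl pH 7.5, 30 mM MgCl2. Compound was preincubated with enzyme for 1 hour at room temperature.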

Assay [4] in a line: Primary qHTS for inhibitors of La Crosse Virus (LACV) - induced cell death in SH-SY5Y cells (AID 1508616).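 Further: top concentration of the series differs between compounds; 0% = infected DMSO wells and 100% = uninfected DMSO wells; higher means more rescue of cells from virus-induced death.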 The gist of the method:
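Cytopathicity rescue screen: compounds pinned onto SH-SY5Y cells, which are then infected with LACV (MOI 0.01) and held 6 days at 37C. Percent activity is scaled between infected DMSO control and uninfected DMSO control.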

Assay [5] concerns the target Calcium and integrin-binding protein 1 (Homo sapiens) (UniProt Q99828). Briefly: Primary qHTS for Identification of Calcium Integrin Binding Protein 1 (CIB1) Competitor (AID 1508620). Further: top concentration of the series differs between compounds; on the % scale 0 is the no-effect control and ±100 the full control effect. The method, boiled down: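 Fluorescence polarization competition: GST-tagged CIB1 (1 uM final) preincubated with compound 15 min at room temperature, then FITC-labelled alphaIIb peptide (100 nM final) added. After 15 min at room temperature, polarization read at Ex 480/Em 540.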

The nature of assay [6]: Primary qHTS for small molecule stabilizers of the endoplasmic reticulum resident proteome: Secreted ER Calcium Modulated Protein (SERCaMP) assay (AID 1508630). Further: on the % scale 0 is the no-effect control and ±100 the full control effect. The gist of the method:
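The SH-SY5Y reporter protocol was run at 3 concentrations up to 38.3 uM (primary) or 11 concentrations (follow-up): 16 h compound, 100 nM thapsigargin for 4 h, then extracellular luciferase luminescence.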

Assay [7] is described as follows: A High-Content qHTS Against Drug Library for the Identification of Small Molecules that Inhibit DYT1 Early Onset Primary Dystonia-Associated Cell Pathology (AID 1645839; calls by dose curve; further: series mostly up to about 46 µM). The gist of the method:
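Cells were seeded and left for 24 h, then dosed with compound alongside tetracycline induction of mutant EGFP-TorsinA. They were incubated for 48 h, fixed in 4% paraformaldehyde, permeabilized and imaged for mislocalization (%pathology) and cell count.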

The target of assay [8] is Cytochrome P450 2D6 (Homo sapiens) (UniProt P10635). Briefly: Cytochrome P450 family 2 subfamily D member 6 (CYP2D6) small molecule antagonists: luciferase biochemical (cell-free) qHTS assay (AID 1645840; active means well fitted curve in the direction sought with a large enough effect in the repeat runs; an effect the other way counts as inactive or inconclusive; further: series mostly up to about 57 µM; on the % scale 0 is the no-effect control and ±100 the full control effect; nearly all actives have a fitted effect of over 55% in size). The method, boiled down:
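P450-Glo CYP2D6 system: proluciferin substrate converted by enzyme to luciferin, read by luminescence proportional to activity. Enzyme-substrate mix with compound 10 min at room temperature, then NADPH regeneration 1 h before detection reagent.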

For assay [9], the target named is Cytochrome P450 3A4 (Homo sapiens) (UniProt P08684). Put plainly: Cytochrome P450 family 3 subfamily A member 4 (CYP3A4) small molecule antagonists: luciferase qHTS assay (AID 1645841; active means well fitted curve in the direction sought with a large enough effect in the repeat runs; an effect the other way counts as inactive or inconclusive; further: nearly all actives have a fitted effect of over 45% in size). The gist of the method:
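P450-Glo CYP3A4 enzyme with proluciferin substrate preincubated 10 min with compound at room temperature, then NADPH regeneration 1 h. Luciferin detection reagent added for 20 min; luminescence recorded. Ketoconazole positive control.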

Assay [10] deals with Cytochrome P450 2C9 (Homo sapiens) (UniProt P11712). Briefly: Cytochrome P450 family 2 subfamily C member 9 (CYP2C9) small molecule antagonists: luciferase biochemical (cell-free) qHTS assay (AID 1645842; active means well fitted curve in the direction sought with a large enough effect in the repeat runs; an effect the other way counts as inactive or inconclusive; further: series mostly up to about 57 µM; on the % scale 0 is the no-effect control and ±100 the full control effect; nearly all actives have a fitted effect of over 55% in size). The method, boiled down: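 P450-Glo CYP2C9 system: proluciferin substrate with enzyme in mix containing 0.4% BSA, 10 min at room temperature, then NADPH regeneration solution added and incubated 1 h at 37C. Detection reagent stopped reaction; luminescence read after 20 min as RLU.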
Chain of Cytochrome P450 2C9 (Homo sapiens) (P11712 whole entry, looked up): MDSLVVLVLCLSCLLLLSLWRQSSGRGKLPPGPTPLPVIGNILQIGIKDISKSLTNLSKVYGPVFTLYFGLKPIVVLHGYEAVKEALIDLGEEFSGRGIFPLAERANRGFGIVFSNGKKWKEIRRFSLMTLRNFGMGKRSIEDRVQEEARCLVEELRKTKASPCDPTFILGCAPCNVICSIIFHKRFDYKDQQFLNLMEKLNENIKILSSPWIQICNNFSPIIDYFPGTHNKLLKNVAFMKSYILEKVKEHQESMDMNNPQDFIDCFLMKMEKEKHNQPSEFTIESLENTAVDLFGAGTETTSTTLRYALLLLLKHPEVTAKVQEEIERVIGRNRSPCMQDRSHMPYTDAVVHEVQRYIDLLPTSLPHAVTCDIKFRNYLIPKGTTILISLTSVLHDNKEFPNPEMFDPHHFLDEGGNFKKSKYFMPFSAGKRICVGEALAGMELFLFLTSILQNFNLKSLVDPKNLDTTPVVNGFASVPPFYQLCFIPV

Assay [11] in a line: Confirmatory qHTS for small molecule stabilizers of the endoplasmic reticulum resident proteome: Secreted ER Calcium Modulated Protein (SERCaMP) assay (AID 1508628). Further: potency means the concentration at half of the fitted maximal effect; nearly all actives have a fitted effect of over 40% in size. The method, boiled down:
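GLuc-SERCaMP-expressing SH-SY5Y cells, pretreated 16 h with compound, are challenged with thapsigargin to empty ER calcium stores; after 4 h, coelenterazine is added directly to the medium and luminescence is imaged.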

Assay [12] can be described thus: Cell Viability qHTS for small molecule stabilizers of the endoplasmic reticulum resident proteome (AID 1508629).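 Further: compound exposure about 46 h in total before the viability read; on the % scale 0 is the no-effect control and ±100 the full control effect.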 The note with it: cell viability counter-screen, 100 nM thapsigargin for final 4 h. The source says:
Assay Provider: Brandon K. Harvey Ph.D.
National Institute on Drug Abuse, National Institutes of Health, Baltimore, MD
Endoplasmic reticulum (ER) dysregulation is associated with human pathologies including neurodegenerative, cardiovascular, muscular, and diabetic conditions. Maintenance of ER calcium is critical for functions of the ER and its depletion can lead to loss of ER resident proteins, in a process termed exodosis. Therapeutic compounds capable of attenuating the redistribution of ER proteins under pathological conditions may slow or stop disease progression. To identify such compounds, we performed a quantitative high-throughput screen (qHTS) using the SERCaMP assay, which monitors secretion of ER resident proteins triggered by calcium depletion.
SERCaMP was initially developed as a reporter of ER calcium homeostasis using a Gaussia luciferase with a modified signal peptide and carboxy-terminus (GLuc-SERCaMP), modifications that confer secretion of the reporter in response to ER calcium depletion (Henderson et al., 2014). The assay was used to screen 9,501 compounds, including a collection of drugs approved by the FDA (US), EMA (EU), NHI (Japan), and HC (Canada) regulatory agencies (Huang et al., 2011). Since the SERCaMP reporter reflects the exodosis phenomenon (Trychta et al., 2018a), compounds identified in the screen have the potential to prevent exodosis by different mechanisms such as stabilizing ER calcium or augmenting ERS retrieval.
1. Henderson, M.J., Wires, E.S., Trychta, K.A., Richie, C.T., and Harvey, B.K. (2014). SERCaMP: a carboxy-terminal protein modification that enables monitoring of ER calcium homeostasis. Mol Biol Cell 25, 2828-2839.
2. Huang, R., Southall, N., Wang, Y., Yasgar, A., Shinn, P., Jadhav, A., Nguyen, D.T., and Austin, C.P. (2011). The NCGC pharmaceutical collection: a comprehensive resource of clinically approved drugs enabling repurposing and chemical genomics. Sci Transl Med 3, 80ps16.
3. Trychta, K.A., Back, S., Henderson, M.J., and Harvey, B.K. (2018a). KDEL Receptors Are Differentially Regulated to Maintain the ER Proteome under Calcium Deficiency. Cell Rep 25, 1829-1840 e1826.
SEQUENCE No. (1, 2, 3, etc.); […] (e.g., Cells, Incubation, Reagent, etc.); VALUE and DESCRIPTION.
1; Reagent; 5 uL; 1000 SH-SY5Y cells per wells
3; Compound; 23 nL; Control inhibitor / compound library
5; Reagent; 100 nM; Thapsigargin
7; Reagent; 5 uL; CellTiter-Glo (Promega)
8; Time; 10 min; room temperature
9; Detection; Luminescence; ViewLux imaging system
NOTES (numbers refer to sequence above)
1; SH-SY5Y human neuroblastoma cells stably expressing GLuc-SERCaMP (SH-SY5Y-GLuc-ASARTDL) cells were seeded in 1,536 well white tissue culture treated plates (Corning, Cat# 7464) in DMEM-high glucose-sodium pyruvate (ThermoFisher Scientific, Cat #10569) supplemented with 10% bovine growth serum (Hyclone), 10 U/ml penicillin (Gibco), 10 ug/ml streptomycin (Gibco), and 20 mM HEPES.
2; Assay plates were incubated for 5 hr at 37C in a humidified incubator containing 5% CO2.
3; qHTS libraries (23 nl, final concentrations of 1.53 uM, 7.67 uM, 38.3 uM) or controls (neutral control: DMSO, positive control: dantrolene) were added using a Kalypsis pin-tool Robotic System equipped with 1536 pinheads.
4; Cells were then incubated for 42 hours at 37C, 5% CO2. […]
7; Cell viability was measured using the CellTiter-Glo Luminescent Cell Viability Assay (Promega). […]
9; Luminescence was measured using a ViewLux CCD imaging system (Perkin Elmer) equipped with clear filters.

A short description of assay [13]: Primary qHTS for inhibitors of nuclear receptor binding SET domain protein 2 (NSD2) in an isogenic RCH-ACV NSD2 p.E1099K mutant (9B) (AID 1645876). Further: nearly all actives have a fitted effect of over 70% in size.
A short description of assay [14]: qHTS to identify inhibitors of the type 1 interferon - major histocompatibility complex class I in skeletal muscle: primary screen against the NCATS Mechanism Interrogation Plate v5.0 (MIPE) Libary (AID 1347411).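 Further: plate controls were vehicle for no effect and reference inhibitor for full effect; nearly all actives have a fitted effect of over 65% in size.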 The gist of the method: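 HLA-B HiBit myoblasts, dexamethasone-free medium + 4 ng/ml IFN-b, 24 h compound, 11-pt 1:3 from 46 uM final. Readout: Nano-Glo HiBiT lytic luminescence after 10 min lysis, RT.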

A short description of assay [15]: Primary qHTS for inhibitors of nuclear receptor binding SET domain protein 2 (NSD2) in an RCH-ACV wild type WT cells (2C) (AID 1645877). Further: nearly all actives have a fitted effect of over 70% in size.
Assay [16] concerns the target N-terminal Xaa-Pro-Lys N-methyltransferase 1 (Homo sapiens) (UniProt Q9BV86). Briefly: Confirmatory qHTS for Inhibitors of N-terminal methyltransferase 1 (NTMT1): MTaseGlo Assay (AID 1645874).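 Further: luminescence from SAH made as NTMT1 methylates SPKRIA peptide using SAM; series mostly up to about 100 µM; 0% = DMSO control and -100% = no-enzyme control; nearly all actives have a fitted effect of over 65% in size.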 The method, boiled down: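 MTase-Glo luminescence measured SAH formed by 125 nM NTMT1 from 100 uM SAM and 1 uM SPKRIA peptide over 30 min at room temperature, following 15 min compound preincubation. Percent inhibition against no-enzyme and DMSO controls gave 4-parameter Hill fits.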

Results filed as inconclusive are left out. A number with no mark means an inactive call. Active and inactive are the calls of the source. Unless noted, the call rests on the fitted dose curve; in most records, active means well fitted curve in the direction sought with a large enough effect; inconclusive means small, poorly fitted or top-dose-only effect, or another doubt; inactive means no such curve, though single readings can be large; an effect the other way counts as inactive or inconclusive.

Chain of Cytochrome P450 2D6 (Homo sapiens) (P10635 whole entry, looked up): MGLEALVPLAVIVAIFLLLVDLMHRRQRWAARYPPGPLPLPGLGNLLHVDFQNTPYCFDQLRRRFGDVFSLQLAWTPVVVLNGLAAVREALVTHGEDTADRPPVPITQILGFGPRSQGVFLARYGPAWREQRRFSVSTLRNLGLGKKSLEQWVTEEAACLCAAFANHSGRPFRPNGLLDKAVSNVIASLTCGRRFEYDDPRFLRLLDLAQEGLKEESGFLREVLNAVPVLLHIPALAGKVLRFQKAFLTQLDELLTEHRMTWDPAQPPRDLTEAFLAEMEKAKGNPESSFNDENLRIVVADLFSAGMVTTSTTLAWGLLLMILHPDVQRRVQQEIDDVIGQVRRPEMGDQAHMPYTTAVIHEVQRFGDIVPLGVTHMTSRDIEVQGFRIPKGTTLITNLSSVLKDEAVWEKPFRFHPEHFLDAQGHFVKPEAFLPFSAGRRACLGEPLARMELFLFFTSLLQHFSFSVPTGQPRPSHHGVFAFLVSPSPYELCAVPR
Chain of Calcium and integrin-binding protein 1 (Homo sapiens) (Q99828 whole entry, looked up): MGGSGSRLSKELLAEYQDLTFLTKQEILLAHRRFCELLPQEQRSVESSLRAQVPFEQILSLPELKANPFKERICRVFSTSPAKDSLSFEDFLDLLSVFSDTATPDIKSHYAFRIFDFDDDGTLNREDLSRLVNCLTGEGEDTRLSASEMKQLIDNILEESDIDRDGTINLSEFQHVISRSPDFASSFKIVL
Chain of Cytochrome P450 3A4 (Homo sapiens) (P08684 whole entry, looked up): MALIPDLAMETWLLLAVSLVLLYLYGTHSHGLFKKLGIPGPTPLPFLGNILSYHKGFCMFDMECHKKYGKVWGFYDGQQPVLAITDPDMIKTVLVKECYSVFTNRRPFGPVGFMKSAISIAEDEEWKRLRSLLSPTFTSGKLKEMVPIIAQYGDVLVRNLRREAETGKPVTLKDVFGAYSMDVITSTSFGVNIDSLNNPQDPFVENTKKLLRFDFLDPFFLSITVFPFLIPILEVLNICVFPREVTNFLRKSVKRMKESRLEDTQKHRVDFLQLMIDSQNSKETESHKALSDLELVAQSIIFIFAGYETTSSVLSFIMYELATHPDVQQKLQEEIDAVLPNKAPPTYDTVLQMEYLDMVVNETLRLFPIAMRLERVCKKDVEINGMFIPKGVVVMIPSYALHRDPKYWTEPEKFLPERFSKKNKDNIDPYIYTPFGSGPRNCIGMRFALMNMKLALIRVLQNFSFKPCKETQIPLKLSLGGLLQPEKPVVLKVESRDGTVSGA
Chain of N-terminal Xaa-Pro-Lys N-methyltransferase 1 (Homo sapiens) (Q9BV86 whole entry, looked up): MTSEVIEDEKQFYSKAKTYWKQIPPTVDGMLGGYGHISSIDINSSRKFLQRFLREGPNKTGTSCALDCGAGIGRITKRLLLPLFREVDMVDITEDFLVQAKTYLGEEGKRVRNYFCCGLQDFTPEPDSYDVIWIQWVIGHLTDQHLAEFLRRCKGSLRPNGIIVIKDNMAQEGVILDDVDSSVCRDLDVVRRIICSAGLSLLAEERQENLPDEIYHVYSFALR

Turning to `CC1(c2ccccc2)OC(C(=O)O)=CC1=O` (stereo not drawn), the result in assay [1], in assay [2], in assay [3], in assay [4], in [5] and in assay [6] was inactive. The compound was classed as inactive in assay [9]. Further, the Potency entry in assay [7], in assay [8] and in assay [10] was “inactive” each time.

`CCOc1ccccc1O[C@H](c1ccccc1)[C@H]1CNCCO1`: the result in assay [1], in assay [2], in assay [3], in [4] and in [5] was inactive. Further, in assay [11], the Potency is 22.4 µM (active). In assay [12], the max response is 9.87%. Also, the Potency result in assay [7] and in [10] was “inactive” each time.

As for `CNc1c2c(nn1C)CCCC2`, the compound was called inactive in [1], in assay [2], in assay [3], in assay [4], in assay [5] and in [6]. Moreover, the Potency entry in [7], in assay [8] and in assay [10] was “inactive” in each case.

Turning to `O=C(CN1CCNCC1)NC1CCCCC1`, the result in [1], in [2], in [3], in [4], in assay [5] and in assay [6] was inactive. The call in assay [9] was inactive. Moreover, the Potency result in assay [7], in assay [8], in [10] and in assay [13] was “inactive” in each case.

As to `CCN(CC)CC1CCCCN1CC(=O)N1c2ccccc2C(=O)Nc2cccnc21` (stereo not drawn), the outcome in assay [1], in [2], in assay [3], in [4], in assay [5] and in assay [6] was inactive. For the same compound, in assay [9], the compound was called inactive. Also, the Potency result in assay [7] and in assay [8] was “inactive” in each case.

In the case of `CCCOC(=O)c1ccc(N)cc1`, the call in [1], in assay [2], in assay [3], in assay [4], in assay [5] and in assay [6] was inactive. Besides, the Potency entry in assay [7] and in [8] was “inactive” each time.

For the compound `CCCCCOC(=O)Nc1nc(=O)n([C@@H]2O[C@H](C)[C@@H](O)[C@H]2O)cc1F`, the result in assay [1], in assay [14], in assay [2], in assay [3], in assay [4] and in [5] was inactive. Besides, the Potency result in assay [7], in assay [8], in assay [10], in [13] and in assay [15] was “inactive” throughout.

Regarding `CCS(=O)(=O)CCn1c([N+](=O)[O-])cnc1C`, the result in assay [1], in assay [2], in assay [3], in assay [4], in assay [5] and in assay [6] was inactive. Further, the Potency result in [7] was “inactive”.

As to `CCN(CC)S(=O)(=O)c1ccc(C(=O)O)cc1`, the result in assay [1], in [2], in [3], in [4], in assay [5] and in assay [6] was inactive. In addition, in assay [9], the result was inactive. The Potency entry in [7], in assay [8], in [13] and in [15] was “inactive” each time.

As to `CCOC(=O)[C@H](CCc1ccccc1)N[C@@H](C)C(=O)N1CCC[C@H]1C(=O)O`, the result in assay [1], in assay [14], in assay [2], in assay [3], in [4] and in assay [5] was inactive. The result in assay [6] was inactive. Also, the Potency result in assay [7], in assay [8], in [10] and in assay [13] was “inactive” throughout.

As to `O=C(NCC(O)CO)c1c(I)c(C(=O)NCC(O)CO)c(I)c(N(CCO)C(=O)CO)c1I` (stereo not drawn), the compound was classed as inactive in assay [1], in assay [2], in assay [3], in assay [4], in [5] and in assay [6]. Moreover, the Potency entry in assay [7], in assay [8], in [10] and in assay [13] was “inactive” throughout.

Regarding `O=c1[nH]cnc2nc[nH]c12`, the compound was called inactive in [1], in assay [2], in assay [3], in [4], in assay [5] and in assay [6]. Further, the Potency entry in assay [7], in assay [8], in [10], in assay [16], in [13] and in [15] was “inactive” throughout.

The values are drawn from PubChem BioAssay (NCATS).
